Experimental data as given in PubChem BioAssay AID623877 (Johns Hopkins Ion Channel Center, 2012).
Out of some 340,000 compounds screened, about 1,000 (0.29%) were called active.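 How the source made its calls: active means fluorescence-ratio B-score plate-corrected deviation score at least 3 library SD below zero, with starting fluorescence score within 5 deviations; inactive means the rest.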 Many of the other results were omitted from the sample, so actives are more common in it than they were.

molecular target: Anoctamin-1 (Mus musculus) (UniProt Q8BHY3); assay: mouse ANO1 channel activation – cell-based, HTS, primary screen (AID 623877); details: HEK293 TMEM16A/YFP-H148Q/I152L, iodide quench fluorescence, at 10 µM; hits give low values;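 on B-score: channel opened by trigger with iodide after compound preincubation; score built on the fluorescence ratio of max minus min over baseline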
Sequence (Q8BHY3 whole entry, looked up): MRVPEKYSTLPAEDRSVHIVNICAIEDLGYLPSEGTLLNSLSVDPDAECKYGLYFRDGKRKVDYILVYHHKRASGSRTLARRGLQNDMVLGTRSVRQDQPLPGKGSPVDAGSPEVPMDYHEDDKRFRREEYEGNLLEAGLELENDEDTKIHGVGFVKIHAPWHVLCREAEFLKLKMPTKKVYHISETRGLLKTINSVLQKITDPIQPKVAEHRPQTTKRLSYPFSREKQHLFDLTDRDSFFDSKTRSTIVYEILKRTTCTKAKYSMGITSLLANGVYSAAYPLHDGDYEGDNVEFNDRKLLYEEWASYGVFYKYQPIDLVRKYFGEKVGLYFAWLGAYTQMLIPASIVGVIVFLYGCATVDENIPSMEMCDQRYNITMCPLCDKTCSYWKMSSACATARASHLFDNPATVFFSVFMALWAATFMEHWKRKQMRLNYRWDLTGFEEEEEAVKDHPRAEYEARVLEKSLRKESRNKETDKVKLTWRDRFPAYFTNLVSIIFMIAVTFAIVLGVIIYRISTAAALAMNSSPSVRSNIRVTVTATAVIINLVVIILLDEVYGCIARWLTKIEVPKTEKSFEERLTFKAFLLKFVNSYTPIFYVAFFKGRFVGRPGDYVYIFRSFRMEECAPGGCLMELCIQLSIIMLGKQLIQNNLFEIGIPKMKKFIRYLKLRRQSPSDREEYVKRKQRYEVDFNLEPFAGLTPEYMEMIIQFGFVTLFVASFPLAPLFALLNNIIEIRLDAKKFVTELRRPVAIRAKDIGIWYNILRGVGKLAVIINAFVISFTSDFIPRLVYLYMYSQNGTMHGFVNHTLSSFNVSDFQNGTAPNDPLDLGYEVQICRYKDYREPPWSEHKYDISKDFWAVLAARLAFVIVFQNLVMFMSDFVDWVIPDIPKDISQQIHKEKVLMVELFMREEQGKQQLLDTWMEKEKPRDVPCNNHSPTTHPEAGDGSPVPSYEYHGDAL

Compound | B-score
Cc1cc2ccccn2c1C(C[N+](=O)[O-])c1c(F)cccc1Cl (stereo not given) | inactive
C=Cn1ccnc1P(=S)(c1cc(N(CC)CC)ns1)c1nccn1C=C | inactive
O=C(CSC1c2ccccc2-c2ccccc21)N/N=C/c1ccccc1 | inactive
Cc1nn(Cc2ccccc2Cl)c(Cl)c1C(=O)OC(C(=O)NC(N)=O)C(C)C (stereo not given) | inactive
Cc1cc(C)cc(NC(=S)NC2CC3CCCC(C2)N3Cc2cccs2)c1 (stereo not given) | inactive
CCN(CC)P(=O)(Oc1cccc(C)c1)N(CC)CC | inactive
Cc1nc2ccccn2c1P(=S)(N1CCCCC1)N1CCCCC1 | -9.49 (active)
CC(=O)C1(O)CCC2C3CCC4=C(Cl)C(=O)CCC4(C)C3CCC21C (stereo not given) | -5.25 (active)
CC1C(=O)OC2CCN3CC=C(COC(=O)C(C)(O)C1(C)O)C23 (stereo not given) | inactive
COc1ccc(C(=O)C2CN(C)CC2C(=O)c2ccc(OC)cc2)cc1 (stereo not given) | inactive
